In PubChem BioAssay (NCATS):
Where “and” joins values, the source holds several entries; their conditions need not be identical. Equal values may be shown once. Inconclusive results are not listed. Unmarked numbers belong to inactive results. Calls of active or inactive are those of the source. The call rests on the fitted dose curve; in most records, active means well fitted curve in the direction sought with a large enough effect; inconclusive means small, poorly fitted or top-dose-only effect, or another doubt; inactive means no such curve, though single readings can be large; an effect the other way counts as inactive or inconclusive. Positions of bridges follow the written chain, without caps; N, C: chain ends. Non-standard residues stand in square brackets, D forms with d. Residues, ends and D or L forms follow the SMILES beside them. ξ: configuration not given here. *: point of attachment. Sta = CC(C)C[C@H](N)[C@@H](O)CC(=O)O; Octanoyl(6-Me) = CCC(C)CCCCC(=O)*; ξThr(3R) = C[C@@H](O)C(N)C(=O)O; Isovaleryl = CC(C)CC(=O)*; dDab = NCC[C@@H](N)C(=O)O; Dab = NCC[C@H](N)C(=O)O

What was measured:
[1] = biological target: Cellular tumor antigen p53 (Homo sapiens) (UniProt P04637); test: Primary qHTS for small molecule compounds that upregulate eGFP-tagged delta133p53alpha (in N-terminal) cells. (AID 2060322); conditions: NCI-H358 eGFP-delta133p53alpha fluorescence, 24 h; activation: hits give high values; further: nearly all actives have a fitted effect of over 75% in size;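 on activation: cells pre-induced with doxycycline then dosed without doxycycline; 0% = DMSO vehicle and 100% = reference activator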
How it was run: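 NCI-H358 cells pre-induced 24 h with 10 ng/ml doxycycline for eGFP-delta133p53alpha, plated dox-free and exposed 24 h at 37C to titrated compounds. Fixed, Hoechst-stained; gated GFP peak intensity by laser scanning cytometry, normalized to DMSO (0%) and 57.5 uM 5-azacytidine (100%).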

[2] = BET inhibitor-based combinations targeting novel dependencies in MECOM-rearranged (r) AML: SET-2 cell line (AID 2202231); conditions: SET-2 AML cells viability, CellTiter-Glo luminescence, 48 h; viability: hits give low values, concentration not given here; further: nearly all actives have a fitted effect of over 35% in size;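 on viability: plate controls were DMSO treated cells for no effect and wells without cells for full effect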
How it was run: (§1)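 Readout: CellTiter-Glo luminescence. Exposure: 48 h, 11 concentrations, 500 cells/well. Metric: AUC and within-line Z-AUC after DMSO/empty-well normalization.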

[3] = BET inhibitor-based combinations targeting novel dependencies in MECOM-rearranged (r) AML: OCI-AML3 cell line (AID 2202232); conditions: CellTiter-Glo luminescence, 48 h; Potency: OCI-AML3 viability; series mostly up to 46 µM; further: nearly all actives have a fitted effect of over 35% in size;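 on viability (% of control): plate controls were DMSO vehicle wells for no effect and wells without cells for full effect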
How it was run: as §1

[4] = BET inhibitor-based combinations targeting novel dependencies in MECOM-rearranged (r) AML: MV-4-11 cell line (AID 2202233); conditions: MV-4-11 AML viability, CellTiter-Glo luminescence, 48 h; series mostly up to 46 µM; further: nearly all actives have a fitted effect of over 45% in size;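 on viability, % of control: plate controls were DMSO for no effect and blank wells for full effect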
How it was run: (§2)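 Seeding density was 500 cells/well, and drug exposure lasted 48 hr under standard culture conditions. Read-out used CellTiter-Glo reagent with a 15 min room-temperature incubation before luminescence measurement; AUC and Z-AUC summarize the normalized responses.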

[5] = BET inhibitor-based combinations targeting novel dependencies in MECOM-rearranged (r) AML: HNT-34 cell line (AID 2202234); conditions: HNT-34 AML viability, CellTiter-Glo luminescence, 48 h; series mostly up to 46 µM; further: nearly all actives have a fitted effect of over 35% in size;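 on viability (% of control): plate controls were vehicle wells for no effect and cell-free wells for full effect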
How it was run: as §2

[6] = BET inhibitor-based combinations targeting novel dependencies in MECOM-rearranged (r) AML: UCSD-AML1 cell line (AID 2202235); conditions: UCSD-AML1 AML cells viability, CellTiter-Glo, 48 h; series mostly up to 46 µM; further: nearly all actives have a fitted effect of over 40% in size;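 on viability (% of control): plate controls were DMSO vehicle wells for no effect and blank wells for full effect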
How it was run: as §2

[7] = BET inhibitor-based combinations targeting novel dependencies in MECOM-rearranged (r) AML: AML-191 cell line (AID 2202236; further: nearly all actives have a fitted effect of over 35% in size;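 on viability (% of control): plate controls were vehicle wells for no effect and wells without cells for full effect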); conditions: AML-191 viability, CellTiter-Glo luminescence, 48 h; series mostly up to 46 µM
How it was run: as §1

[8] = BET inhibitor-based combinations targeting novel dependencies in MECOM-rearranged (r) AML: AML-194 cell line (AID 2202237; further: nearly all actives have a fitted effect of over 40% in size;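 on viability (% of control): plate controls were vehicle wells for no effect and wells without cells for full effect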); conditions: AML-194 (MECOM-r AML) viability, CellTiter-Glo, 48 h; series mostly up to 46 µM
How it was run: as §1
Potency means the concentration at half of the fitted maximal effect.

Sequence of Cellular tumor antigen p53 (Homo sapiens) (P04637 whole entry, looked up): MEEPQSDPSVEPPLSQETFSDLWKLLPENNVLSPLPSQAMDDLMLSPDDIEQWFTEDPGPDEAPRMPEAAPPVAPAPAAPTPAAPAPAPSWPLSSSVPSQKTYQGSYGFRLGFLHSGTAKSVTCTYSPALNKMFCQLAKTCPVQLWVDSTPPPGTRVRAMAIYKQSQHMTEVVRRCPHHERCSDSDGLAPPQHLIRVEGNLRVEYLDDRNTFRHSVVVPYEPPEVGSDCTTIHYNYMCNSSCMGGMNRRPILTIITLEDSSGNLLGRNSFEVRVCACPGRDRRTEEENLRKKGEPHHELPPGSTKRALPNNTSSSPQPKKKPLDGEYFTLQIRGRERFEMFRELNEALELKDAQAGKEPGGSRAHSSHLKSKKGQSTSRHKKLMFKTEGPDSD

SMILES	activation [1]	viability [2]	Potency [3]	Potency [4]	Potency [5]	Potency [6]	Potency [7]	Potency [8]	Potency [2]	Potency [1]	viability (% of control) [3]	viability, % of control [4]	viability (% of control) [5]	viability (% of control) [6]	viability (% of control) [7]	viability (% of control) [8]
CC(C)(C#N)c1cc(Cn2cncn2)cc(C(C)(C)C#N)c1	2.42%	107%	inactive	inactive	inactive	inactive	inactive	inactive	–	–	–	–	–	–	–	–
COc1ccc([C@@H]2CNC(=O)C2)cc1OC1CCCC1	7.46%	118%	inactive	inactive	inactive	inactive	inactive	inactive	–	–	–	–	–	–	–	–
COC(=O)Nc1nc2ccc(Sc3ccccc3)cc2[nH]1	-17.6% and 21.8%	–	742 nM (active)	934 nM (active)	525 nM (active)	468 nM (active)	468 nM (active)	417 nM (active)	1180 nM (active)	–	–	–	–	–	–	–
OC(Cn1cncn1)(Cn1cncn1)c1ccc(F)cc1F	6.21% and 14.6%	116%	inactive	inactive	inactive	inactive	inactive	inactive	–	–	–	–	–	–	–	–
Nc1nc(Cl)nc2c1ncn2[C@H]1C[C@H](O)[C@@H](CO)O1	24.5%	–	83.3 nM (active)	93.4 nM (active)	74.2 nM (active)	29.5 nM (active)	83.3 nM (active)	74.2 nM (active)	263 nM (active)	–	–	–	–	–	–	–
CN1CC(=O)NC1=NC(=O)Nc1cccc(Cl)c1	-20.6%	111%	inactive	inactive	inactive	inactive	inactive	inactive	–	–	–	–	–	–	–	–
CCCc1cc(C(N)=S)ccn1	-10.9% and -12.4%	112%	inactive	inactive	inactive	inactive	inactive	inactive	–	–	–	–	–	–	–	–
CCC(C)SSc1ncc[nH]1 (stereo not given)	-4.29%	–	8330 nM (active)	2630 nM (active)	9340 nM (active)	7420 nM (active)	5250 nM (active)	7420 nM (active)	11800 nM (active)	–	–	–	–	–	–	–
COc1cc([C@@H]2c3cc4c(cc3[C@H](O)[C@H]3COC(=O)[C@@H]23)OCO4)cc(OC)c1OC	31.7%	–	833 nM (active)	833 nM (active)	417 nM (active)	468 nM (active)	662 nM (active)	525 nM (active)	1180 nM (active)	–	–	–	–	–	–	–
CC(C)[C@H](N)C(=O)OCCOCn1cnc2c(=O)[nH]c(N)nc21	-14.1% and 18.6%	92.3%	inactive	inactive	inactive	inactive	inactive	inactive	–	–	–	–	–	–	–	–
Oc1ccc(C2=Cc3ccc(O)cc3OC2)cc1	5.86%	–	525 nM (active)	662 nM (active)	1180 nM (active)	1320 nM (active)	2950 nM (active)	10500 nM (active)	2090 nM (active)	–	–	–	–	–	–	–
CCN1CCN(C(=O)N[C@@H](C(=O)N[C@@H]2C(=O)N3C(C(=O)O)=C(CSc4nnnn4C)CS[C@H]23)c2ccc(O)cc2)C(=O)C1=O	-7.34%	99.4%	inactive	inactive	inactive	inactive	inactive	inactive	–	–	–	–	–	–	–	–
CCC(C)CCCCC(=O)N[C@@H](CCN)C(=O)NC(C(=O)N[C@H](CCN)C(=O)N[C@@H]1CCNC(=O)C([C@@H](C)O)NC(=O)[C@@H](CCN)NC(=O)[C@@H](CCN)NC(=O)[C@@H](CC(C)C)NC(=O)[C@H](Cc2ccccc2)NC(=O)[C@H](CCN)NC1=O)[C@@H](C)O (stereo partly drawn) ({Octanoyl(6-Me)}-[Dab][ξThr(3R)][dDab][dDab][Dab]F[dL][dDab][dDab][ξThr(3R)]; lactam 4-C)	11.9%	126%	inactive	inactive	inactive	inactive	inactive	inactive	–	–	–	–	–	–	–	–
Cc1nc2cnc3ccc(C#Cc4cccnc4)cc3c2n1-c1ccc(C(C)(C)C#N)cc1	35.7%	–	2950 nM (active)	742 nM (active)	525 nM (active)	296 nM (active)	590 nM (active)	468 nM (active)	1660 nM (active)	–	–	–	–	–	–	–
CNC[C@H](O)[C@@H](O)[C@H](O)[C@H](O)CO	-10%	121%	inactive	inactive	inactive	inactive	inactive	inactive	–	–	–	–	–	–	–	–
CN(C)c1ccc(C(=C2C=CC(=[N+](C)C)C=C2)c2ccc(N(C)C)cc2)cc1	-20.9%	–	1320 nM (active)	662 nM (active)	934 nM (active)	1050 nM (active)	1180 nM (active)	934 nM (active)	1050 nM (active)	–	–	–	–	–	–	–
CC(C)[C@H](O)C(=O)N[C@@H](C)C(=O)N[C@@H]1C(=O)N(C)CCc2ccccc21	28.1%	117%	inactive	inactive	inactive	inactive	inactive	inactive	–	–	–	–	–	–	–	–
Cc1ccc(S(=O)(=O)OCC(=O)Nc2ccc(C(=O)O)c(O)c2)cc1	22.5%	117%	inactive	inactive	inactive	inactive	inactive	inactive	–	–	–	–	–	–	–	–

SMILES	activation [1]	viability [2]	Potency [3]	Potency [4]	Potency [5]	Potency [6]	Potency [7]	Potency [8]	Potency [2]	Potency [1]	viability (% of control) [3]	viability, % of control [4]	viability (% of control) [5]	viability (% of control) [6]	viability (% of control) [7]	viability (% of control) [8]
CC(C)CC(=O)N[C@H](C(=O)N[C@H](C(=O)N[C@@H](CC(C)C)[C@@H](O)CC(=O)N[C@@H](C)C(=O)N[C@@H](CC(C)C)[C@@H](O)CC(=O)O)C(C)C)C(C)C (Isovaleryl-VV[Sta]A[Sta]-OH)	-1.4%	117%	inactive	inactive	inactive	inactive	inactive	inactive	–	–	–	–	–	–	–	–
CN1CC[C@@H](c2c(O)cc(O)c3c(=O)cc(-c4ccccc4Cl)oc23)[C@@H](O)C1	–	–	263 nM (active)	468 nM (active)	468 nM (active)	417 nM (active)	372 nM (active)	417 nM (active)	525 nM (active)	217 nM (active)	–	–	–	–	–	–
CS(=O)(=O)OCCCCOS(C)(=O)=O	-9.57%	114%	inactive	inactive	inactive	inactive	inactive	inactive	–	–	–	–	–	–	–	–
CC[C@H](NC(C)C)[C@H](O)c1ccc(O)c2[nH]c(=O)ccc12	-13% and -16.9%	117%	inactive	inactive	inactive	inactive	inactive	inactive	–	–	–	–	–	–	–	–
O=C(O)c1cc(O)c2c(c1)C(=O)c1cccc(O)c1C2=O	-15.1%	115%	5900 nM (active)	inactive	inactive	inactive	inactive	inactive	–	–	–	–	–	–	–	–
CC(=O)O[C@H]1C[C@@H]2CC[C@@H]3[C@H](CC[C@@]4(C)[C@H]3C[C@H]([N+]3(C)CCCCC3)[C@@H]4OC(C)=O)[C@@]2(C)C[C@@H]1N1CCCCC1	9.6%	116%	inactive	inactive	inactive	inactive	inactive	inactive	–	–	–	–	–	–	–	–
Cc1cnc(C(=O)O)c[n+]1[O-]	-19.2%	122%	inactive	inactive	inactive	inactive	inactive	inactive	–	–	–	–	–	–	–	–
CNNCc1ccc(C(=O)NC(C)C)cc1	-0.837%	112%	inactive	inactive	inactive	inactive	inactive	inactive	–	–	–	–	–	–	–	–
CN(CC(=O)N(Cc1ccc(C2CCCCC2)cc1)c1ccc(C(=O)O)c(O)c1)S(=O)(=O)c1c(F)c(F)c(F)c(F)c1F	37.6%	114%	9340 nM (active)	6610 nM (active)	6610 nM (active)	inactive	26300 nM (active)	inactive	–	–	–	–	–	–	–	–
CCOC(=O)[C@H](CCc1ccccc1)N[C@@H](C)C(=O)N1[C@H](C(=O)O)C[C@@H]2CCC[C@@H]21	5.08%	108%	inactive	inactive	inactive	inactive	inactive	inactive	–	–	–	–	–	–	–	–
CC(C)[C@H](CO)Nc1nc(Nc2cccc(Cl)c2)c2ncn(C(C)C)c2n1	–	–	18600 nM (active)	3720 nM (active)	16600 nM (active)	26300 nM (active)	14800 nM (active)	16600 nM (active)	16600 nM (active)	24300 nM (active)	–	–	–	–	–	–
N[C@@]1(C(=O)O)CS(=O)(=O)[C@H]2[C@H](C(=O)O)[C@H]21	-21.5%	114%	inactive	inactive	inactive	inactive	inactive	inactive	–	–	–	–	–	–	–	–
CC(=O)OCCN1C(=O)c2c(C)nc3ccc(S(=O)(=O)N4CCOCC4)cc3c2C1=O	22.9%	121%	inactive	inactive	inactive	inactive	inactive	inactive	–	–	–	–	–	–	–	–
COCCCOc1cc(C[C@@H](C[C@H](N)[C@@H](O)C[C@H](C(=O)NCC(C)(C)C(N)=O)C(C)C)C(C)C)ccc1OC	-7.53% and 23.3%	124%	inactive	inactive	inactive	inactive	inactive	inactive	–	–	–	–	–	–	–	–
CNC(=O)c1cc(Oc2ccc(NC(=O)Nc3cc(C(C)(C)C)nn3-c3ccc4ncccc4c3)c(F)c2)ccn1	–	–	23500 nM (active)	46.8 nM (active)	148 nM (active)	16600 nM (active)	20900 nM (active)	20900 nM (active)	18600 nM (active)	5360 nM (active)	–	–	–	–	–	–
C[N+]1(C)[C@@H]2CC(OC(=O)[C@H](CO)c3ccccc3)C[C@H]1[C@@H]1O[C@@H]12 (stereo not given in full)	-7.53%	116%	inactive	inactive	inactive	inactive	inactive	inactive	–	–	–	–	–	–	–	–
O=P(O)(O)C(O)(Cn1ccnc1)P(=O)(O)O	-20.1%	112%	–	–	–	–	–	–	–	–	121% [at 5.12 µM]	141% [at 5.12 µM]	108% [at 5.12 µM]	117% [at 5.12 µM]	112% [at 5.12 µM]	119% [at 5.12 µM]
